Test results published in ChEMBL document CHEMBL2218924, “A broad activity screen in support of a chemogenomic map for kinase signalling research and drug discovery” (Biochem J, 2013).

What follows are compounds tested against Death-associated protein kinase 1 (Homo sapiens) (UniProt P53355). Conditions: at 1 µM.
Death-associated protein kinase 1 (Homo sapiens), sequence (P53355 whole entry, looked up): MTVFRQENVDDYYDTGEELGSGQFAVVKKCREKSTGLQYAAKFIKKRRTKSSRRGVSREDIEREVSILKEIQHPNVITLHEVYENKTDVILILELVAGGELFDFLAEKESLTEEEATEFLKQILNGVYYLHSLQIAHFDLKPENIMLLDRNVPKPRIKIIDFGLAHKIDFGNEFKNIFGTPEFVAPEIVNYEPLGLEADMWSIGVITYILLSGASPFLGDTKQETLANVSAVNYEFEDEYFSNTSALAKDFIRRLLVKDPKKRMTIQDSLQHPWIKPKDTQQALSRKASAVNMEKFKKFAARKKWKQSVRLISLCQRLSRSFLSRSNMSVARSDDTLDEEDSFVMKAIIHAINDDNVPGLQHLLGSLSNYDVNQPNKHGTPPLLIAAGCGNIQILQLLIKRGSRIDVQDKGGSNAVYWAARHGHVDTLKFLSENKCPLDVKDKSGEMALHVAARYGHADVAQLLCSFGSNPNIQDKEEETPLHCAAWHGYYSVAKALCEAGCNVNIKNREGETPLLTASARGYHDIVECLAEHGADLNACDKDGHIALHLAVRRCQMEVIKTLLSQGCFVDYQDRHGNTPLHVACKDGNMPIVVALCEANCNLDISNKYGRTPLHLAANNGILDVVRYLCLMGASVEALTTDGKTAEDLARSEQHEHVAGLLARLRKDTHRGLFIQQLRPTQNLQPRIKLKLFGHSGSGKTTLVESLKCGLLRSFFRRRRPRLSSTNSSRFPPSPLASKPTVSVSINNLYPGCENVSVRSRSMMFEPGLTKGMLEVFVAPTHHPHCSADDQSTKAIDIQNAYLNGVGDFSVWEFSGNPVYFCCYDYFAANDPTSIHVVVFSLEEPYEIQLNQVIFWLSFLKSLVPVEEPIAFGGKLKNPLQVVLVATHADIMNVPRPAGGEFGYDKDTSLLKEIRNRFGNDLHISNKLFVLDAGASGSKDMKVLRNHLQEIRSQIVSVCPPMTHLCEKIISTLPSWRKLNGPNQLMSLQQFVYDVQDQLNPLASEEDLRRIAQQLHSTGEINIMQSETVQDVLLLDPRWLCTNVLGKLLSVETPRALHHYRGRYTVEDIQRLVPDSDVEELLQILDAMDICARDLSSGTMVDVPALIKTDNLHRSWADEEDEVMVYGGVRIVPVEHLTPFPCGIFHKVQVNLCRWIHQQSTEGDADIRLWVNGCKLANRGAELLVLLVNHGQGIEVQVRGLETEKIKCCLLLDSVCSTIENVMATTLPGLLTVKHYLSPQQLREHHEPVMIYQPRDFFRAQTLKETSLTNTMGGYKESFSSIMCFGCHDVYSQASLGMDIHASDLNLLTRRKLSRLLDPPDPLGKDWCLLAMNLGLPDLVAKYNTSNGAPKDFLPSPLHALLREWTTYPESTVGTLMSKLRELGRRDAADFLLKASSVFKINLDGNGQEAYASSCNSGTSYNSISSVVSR

Structure (SMILES) | residual activity
O=C(Nc1cccc(Nc2nccc(Nc3cccc(C(F)(F)F)c3)n2)c1)C1CC1 | 98%
COc1cc2ncnc(Nc3cccc(Cl)c3)c2cc1OC | 104%
O=C1Nc2ccccc2/C1=C1/Nc2ccccc2/C1=N\OCCC(O)CO (stereo unspecified) | 81%
CC(=O)c1ccc(N2CCOCC2)cc1O | 111%
CC#CC(=O)Nc1cc2c(Nc3ccc(F)c(Cl)c3)ncnc2cn1 | 88%
O=c1cc(N2CCOCC2)oc2c1ccc1ccccc12 | 90%
Nc1nc(Nc2ccc(S(N)(=O)=O)cc2)nn1C(=O)c1c(F)cccc1F | 97%
CCN1/C(=C/C(C)=O)Sc2ccc(OC)cc21 | 81%
CCC(=O)Nc1ccc2ncnc(Nc3cccc(Br)c3)c2c1 | 80%
O=C1NC(=O)/C(=C/c2ccc3c(c2)OC(F)(F)O3)S1 | 98%
O=c1c2ccccc2[nH]c(=S)n1CCN1CCC(=C(c2ccc(F)cc2)c2ccc(F)cc2)CC1 | 106%
O=C1c2ccccc2-[n+]2ccc3c([nH]c4ccccc43)c21 | 86%
O=C1NC(=O)c2c1c1c3ccccc3[nH]c1c1[nH]c3cc(Br)ccc3c21 | 85%
CCN(CC)CCNC(=O)c1c(C)[nH]c(/C=C2\C(=O)Nc3ccc(Cl)cc32)c1C | 75%
CSc1nc(-c2ccc(F)cc2)c(-c2ccnc(NC(C)c3ccccc3)c2)[nH]1 (stereo unspecified) | 91%
CN(C)CCCn1cc(C2=C(c3c[nH]c4ccccc34)C(=O)NC2=O)c2ccccc21 | 106%

Structure (SMILES) | residual activity
COc1cccc(-c2cc(=O)c3ccccc3o2)c1N | 81%
O=C(O)/C=C/c1cc(Br)c(Br)c(Br)c1Br | 86%
Cn1c2ccccc2c2c3c(c4c5ccccc5n(CCC#N)c4c21)CNC3=O | 101%
O=C1NC(=O)C(c2cn(CCCO)c3ncccc23)=C1c1cnccn1 | 94%
Cc1nc2cc3nc(-c4cccs4)cnc3cc2n1C | 94%
Nc1ncnc2c1cnn2-c1ccccc1 | 84%
NC(=O)c1ccc2[nH]c(-c3ccc(Oc4ccc(Cl)cc4)cc3)nc2c1 | 93%
Oc1ccc(Nc2nc(-c3ccc(Cl)cc3)cs2)cc1 | 90%
COc1ccc(OC)c2c(=S)c3ccccc3[nH]c12 | 95%
O=C(O)c1ccc2c3c1cccc3c(=O)n1c3ccccc3nc21 | 79%
COc1ccc(-c2cnc3c(-c4ccsc4)cnn3c2)cc1 | 97%
COc1cc2ncnc(Nc3ccc(O)c(Br)c3)c2cc1OC | 88%
NC(=O)Nc1sc(-c2ccc(F)cc2)cc1C(N)=O | 83%
Cn1cnc2cc3c(Nc4cccc(Br)c4)ncnc3cc21 | 94%
CC(C)N(CCC(=O)c1ccc2ccccc2c1)Cc1ccccc1 | 86%
